The full ranking holds about 39,000 sequences; the median of “fluorescence intensity (a.u.)” is about 4,300, and the highest 2% start at about 39,000. This excerpt belongs to a sample that is enriched for the highest values.
target: T1, OsSMF1 (Oryza sativa, UniProt Q6ZLB0 1-436); test: protein-binding microarray (RPBM); PBS, 2% BSA, 51.3 ng/ul salmon testes DNA, 50 uM zinc acetate, 200 nM TF, 25 C, 1 h; high values mean tight binding; settings: protein: recombinant; tags: N-terminal polyhistidine and DsRed monomer fusion (pET32a); chain copies: 2; label: CyDye5-dUTP incorporated in the synthesized complementary strand; 3' TTTTT single-stranded linker to array surface; dsDNA, one strand shown
T1 sequence: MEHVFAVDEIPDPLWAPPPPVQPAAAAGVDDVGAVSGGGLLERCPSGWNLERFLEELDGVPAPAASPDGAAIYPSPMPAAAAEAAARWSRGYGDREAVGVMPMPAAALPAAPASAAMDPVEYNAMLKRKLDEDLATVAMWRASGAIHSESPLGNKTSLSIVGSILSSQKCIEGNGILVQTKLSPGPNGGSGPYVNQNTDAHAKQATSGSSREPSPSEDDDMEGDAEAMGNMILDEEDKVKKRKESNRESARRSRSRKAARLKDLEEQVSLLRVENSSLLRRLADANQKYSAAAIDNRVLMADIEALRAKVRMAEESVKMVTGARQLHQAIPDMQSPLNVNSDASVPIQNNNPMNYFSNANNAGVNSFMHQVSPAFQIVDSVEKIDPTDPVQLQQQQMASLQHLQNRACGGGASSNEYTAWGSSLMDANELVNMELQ
How it was run: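 The binding signal is fluorescence intensity per feature, in arbitrary units, read on an Axon 4000B scanner. Polyhistidine- and DsRed-tagged transcription factors (N-terminal fusions) from E. coli BL21-CodonPlus were purified on Ni–NTA and applied at 200 nM for 1 h at 25 °C to a double-stranded, BSA-blocked custom Agilent array in buffer with 50 µM zinc acetate.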

Sequence	binding signal
CTCTTCATTTGTTAATTTAATTTGATTAATTCAGTGCTTCCGGAGTCACCTAGTGCAG	64900 fluorescence intensity (a.u.)
GATCTGACCTCCTCAGCCTCCTTCCCCAACTGTTCCACGCCGGAGTCACCTAGTGCAG	44800 fluorescence intensity (a.u.)
GGAGAAAATTGCGGAGGGGATCCACAGTTCCAGCCGCGTGCGGAGTCACCTAGTGCAG	3190 fluorescence intensity (a.u.)
TCGAAAACTTTTCAGCCACGTGATGTTGGCAATCGCTGTTCGGAGTCACCTAGTGCAG	7190 fluorescence intensity (a.u.)
GTGCGCGCGGTGCTTAGGCAGACGCGGCCCAGATCGGCGCCGGAGTCACCTAGTGCAG	40500 fluorescence intensity (a.u.)
TTAATGTCCGAACACCTCATACAACGTGACGCGTCAAAACCGGAGTCACCTAGTGCAG	6890 fluorescence intensity (a.u.)
TGGATTACTCATAATGATTATGTCATATAGGTGATGTTGCCGGAGTCACCTAGTGCAG	3440 fluorescence intensity (a.u.)
TGGGTGTAATTGTTTCCTCGATTTCGCTGGCATGTACTTTCGGAGTCACCTAGTGCAG	3780 fluorescence intensity (a.u.)
TAAAATCTAGATGCAATGAGTTATTTCATATGATTTGAAACGGAGTCACCTAGTGCAG	17000 fluorescence intensity (a.u.)
GGTTGTTCTAACAAATTGTTTATAAAACAATTTGATTTTGCGGAGTCACCTAGTGCAG	3570 fluorescence intensity (a.u.)
ATTGAAGCCTATTTATTGGTAATACGTAATCTAGATTTGACGGAGTCACCTAGTGCAG	3700 fluorescence intensity (a.u.)
GAACGGTCAAATAGCCGTTAGTGCCACGTGGCGCCTTCCCCGGAGTCACCTAGTGCAG	25100 fluorescence intensity (a.u.)
TTTGGTTAGTGAATTTAGCTATCCTCTCCTTGACTTCCTACGGAGTCACCTAGTGCAG	3660 fluorescence intensity (a.u.)
GCCTTTCTCTCCACCGCGATTTCTATATATAAAACGCCCCCGGAGTCACCTAGTGCAG	9620 fluorescence intensity (a.u.)
GCGCGCGCCACCGCACCCGCGACGCCGACGTGTTCATGACCGGAGTCACCTAGTGCAG	5890 fluorescence intensity (a.u.)
GAAGTGGCGGCCCTTGGCGGAGAGAATGGCATGGCGAGAGCGGAGTCACCTAGTGCAG	65100 fluorescence intensity (a.u.)
GTTGGAGATGCTCTGAGAAACGCATATGTGGATGGTCTTACGGAGTCACCTAGTGCAG	48100 fluorescence intensity (a.u.)
AACCGGGACTAAAGATCGTACCTTTAGTTACGATCTTTAGCGGAGTCACCTAGTGCAG	28500 fluorescence intensity (a.u.)
CGGTCGGTCCATCGCCCTCCGTCCCCATCCCCACCGTCACCGGAGTCACCTAGTGCAG	41900 fluorescence intensity (a.u.)
CGCCCGAGAGCGAACGGCCGTCTGCCACGTCACTTTCGCCCGGAGTCACCTAGTGCAG	29100 fluorescence intensity (a.u.)
GCGCCACGTAGACGCCACGTCAGCCAAAACCGCCCTCCATCGGAGTCACCTAGTGCAG	52000 fluorescence intensity (a.u.)

Sequence	binding signal
CACACAGCCGCCCTTGCCGACCGCCACCGCCGCAACCGCACGGAGTCACCTAGTGCAG	3300 fluorescence intensity (a.u.)
AGTAGTAGGGCGCGACACGCGTGTACGTTGCGATAGATGTCGGAGTCACCTAGTGCAG	3330 fluorescence intensity (a.u.)
GATTGAATCATATCGTATCCTTTGAAATTCCTATGGAATGCGGAGTCACCTAGTGCAG	4120 fluorescence intensity (a.u.)
CTCTCTCTCTCTCTCTCTCTCTCTCTTGCCATTTAAAAGACGGAGTCACCTAGTGCAG	4760 fluorescence intensity (a.u.)
GAGAGGGGTGCGCAGTGTGTTGTGGTGGTGCACATGACGGCGGAGTCACCTAGTGCAG	3510 fluorescence intensity (a.u.)
AATATAGTGTTGTTTGGTACTATATCGAGTTGGATTAGTTCGGAGTCACCTAGTGCAG	3190 fluorescence intensity (a.u.)
CACCCGCCATCGTGGCGGACATTCCAGTATAGGTACGGCACGGAGTCACCTAGTGCAG	6150 fluorescence intensity (a.u.)
CTCTCACCATGCAAGATTTCCTTAGATTTGAGTTGAGTCACGGAGTCACCTAGTGCAG	3150 fluorescence intensity (a.u.)
TTTTGGGCCTCCTGTGACCTACATGGGCCGCACTTCTTTCCGGAGTCACCTAGTGCAG	25900 fluorescence intensity (a.u.)
ATTATTCATAAGCTGAATATTCTTATTCATACATTCGGATCGGAGTCACCTAGTGCAG	6460 fluorescence intensity (a.u.)
CCCATTGATGCTACAGAGAGTCCACGTCACCCTCGTCTGCCGGAGTCACCTAGTGCAG	42800 fluorescence intensity (a.u.)
AGATTAGGTTGCTGTAGCCATGACTGTGAGTTGTGACTAGCGGAGTCACCTAGTGCAG	4030 fluorescence intensity (a.u.)
TTTTAATCCGAGTTTCAGACCACGATGGCCATTTGTTTCGCGGAGTCACCTAGTGCAG	3460 fluorescence intensity (a.u.)
CTTCCTTTGATAATATAATATATAGATAAATTCTCTAAGACGGAGTCACCTAGTGCAG	3200 fluorescence intensity (a.u.)
AGCCTAGGAGGAGATGTGACCTCACAGTCAGGTGTCATCGCGGAGTCACCTAGTGCAG	3660 fluorescence intensity (a.u.)
TCTTTTGGTGGTTTCAGAAGCGGTTTTATCCTACGTGACACGGAGTCACCTAGTGCAG	4530 fluorescence intensity (a.u.)
GTGTGTGTATGACAGGTGGGACCATATATTAATAGTGTAGCGGAGTCACCTAGTGCAG	3480 fluorescence intensity (a.u.)
CCGTCGTGCTGGGTGTGGCGCCGGAGAAGAAGGCGCAGCACGGAGTCACCTAGTGCAG	41700 fluorescence intensity (a.u.)
CTTCAGTTATGTTAATTACATGTCATTTGTTTTGTTACAACGGAGTCACCTAGTGCAG	4920 fluorescence intensity (a.u.)
CATAATTAGCGGTTGATTACTGTAGCATCACTGTAACAAACGGAGTCACCTAGTGCAG	3730 fluorescence intensity (a.u.)
CGTGGCACTTAGCGATGAGTGCTGTCGTCAGTAGCAATCCCGGAGTCACCTAGTGCAG	4620 fluorescence intensity (a.u.)

Source: article PMC7819943, “Rice protein-binding microarrays: a tool to detect cis-acting elements near promoter regions in rice”
